Results: PubChem BioAssay AID686940 (The Scripps Research Institute Molecular Screening Center, 2013)
About 2,600 (0.7%) of roughly 370,000 compounds were called active. What follows is part of a selection rich in actives, with near analogues and random picks from the rest. Values without a mark were called inactive.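 The calls were made as follows: active = inhibition above a per-plate cutoff, mean inhibition of test wells between control levels plus 3 SD (cut at about 38% in these data); inactive = the rest.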

Each compound was assayed against COUP transcription factor 2 (Homo sapiens) (UniProt P24468) (assay: NR2F2 transcriptional activity inhibitors, primary screen, cell-based, luciferase reporter, HEK293T, luminescence (AID 686940;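 also: cells cotransfected with COUP-TFII expression vector driving the NGFI-A reporter; 0% = median of COUP-TF2 test wells and 100% = reporter-only cells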)). Details: HEK293T NGFI-A luciferase reporter, at 8.6 µM, stronger effect = higher value.
Chain of COUP transcription factor 2 (Homo sapiens) (P24468 whole entry, looked up): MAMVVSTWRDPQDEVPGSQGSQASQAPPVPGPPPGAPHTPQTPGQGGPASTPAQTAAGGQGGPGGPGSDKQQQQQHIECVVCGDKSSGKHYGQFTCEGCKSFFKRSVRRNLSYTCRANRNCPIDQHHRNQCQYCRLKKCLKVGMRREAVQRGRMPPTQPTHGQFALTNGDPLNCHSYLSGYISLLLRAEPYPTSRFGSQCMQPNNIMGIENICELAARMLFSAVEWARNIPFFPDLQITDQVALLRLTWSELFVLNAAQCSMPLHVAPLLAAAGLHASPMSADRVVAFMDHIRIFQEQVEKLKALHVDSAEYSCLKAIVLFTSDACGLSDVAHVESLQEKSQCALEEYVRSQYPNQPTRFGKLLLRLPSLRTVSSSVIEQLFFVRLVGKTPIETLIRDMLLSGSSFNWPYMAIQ

Going from `COc1ccc(-c2cc(-c3nnc(SCc4ccc([N+](=O)[O-])cc4)n3N)[nH]n2)cc1` to `COc1ccc(CNC(=O)COc2cccnc2[N+](=O)[O-])cc1`, the inhibition falls from 11.7% to 0.02%.

Compared with `C=CCN1C(=O)[C@@H](CC(=O)NCCCCc2ccccc2)[C@]2(C(=O)OCC)CCCCC/C=C/12`, `C=CCN1C(=O)[C@@H](CC(=O)N2CCN(C(=O)OCC)CC2)[C@]2(C(=O)OCC)CCCCC/C=C/12` is higher in inhibition: -17.9% for the first, 3.11% for the second.

Going from `Cc1ccc(S(=O)(=O)N(C)CC(=O)N2CCc3ccccc32)cc1` to `CN(c1ccc(C(=O)N2CCc3ccccc3C2)cc1)S(C)(=O)=O`, the inhibition rises from -12.3% to -7.57%.

Compared with `CN(Cc1cccs1)C(=O)CN1C(=O)c2ccccc2S1(=O)=O`, `Cc1ccc(C)c(NC(=O)CCS(=O)(=O)c2ccccc2)c1` is higher in inhibition: -15.9% for the first, -5.81% for the second.

Going from `CC(=O)Nc1cccc(NC(=O)c2ccc3c(c2)CCN3S(C)(=O)=O)c1` to `CC(=O)Nc1ccc(C(=O)Nc2cccc(S(=O)(=O)NC3=NCCC3)c2)cc1`, the inhibition rises from -21% to -6.18%.

First: COCCCNC(=O)C[C@H]1C[C@@]2(C(=O)OC)C(=C[C@H](C(C)(C)C)O[C@@H]2C)N(Cc2ccc(Cl)cc2Cl)C1=O
Second: CCOC(=O)N1CCN(C(=O)C[C@H]2C[C@@]3(C(=O)OC)C(=C[C@H](C(C)(C)C)O[C@@H]3C)N(Cc3ccc(Cl)cc3Cl)C2=O)CC1
The inhibition of the first is higher: 6.74% for the first, -1.12% for the second.

Compared with `CCOC(=O)[C@]12CCCC3=C1N(CCC3)C(=O)[C@@H](CC(=O)NCc1cccs1)C2`, `CCOC(=O)[C@]12CCCCC/C=C\1N(Cc1ccc(OC)cc1)C(=O)[C@H]2CC(=O)N1CCOCC1` is higher in inhibition: -7.47% for the first, 13.5% for the second.

First: CC(C)CNc1cccc2c1S(=O)(=O)N(Cc1cn(Cc3ccccc3C(F)(F)F)nn1)Cc1ccccc1O2
Second: CN(CCO)c1cccc2c1S(=O)(=O)N(Cc1cn(Cc3ccc(C(F)(F)F)cc3)nn1)Cc1ccccc1O2
The inhibition of the first is higher: 3.92% for the first, -35.7% for the second.

First: CC(C)(C)c1cc(C(=O)NN)n(Cc2ccc(Cl)cc2Cl)n1
Second: CCOC(=O)C1CCN(C(=O)C(C)(C)NC(=O)Nc2ccc(F)c(F)c2)CC1
The inhibition of the first is higher: 12.5% for the first, -2.96% for the second.

First: Cn1ccc(=NC=C(C#N)C#N)c2ccccc21
Second: CCOC(=O)c1ccc(NC(=O)CCn2c(=O)oc3ccccc32)cc1
The inhibition of the first is lower: -6.63% for the first, 6.76% for the second.

Compared with `COC(=O)[C@H](C(C)C)N(CCc1cn(Cc2ccccc2)nn1)S(=O)(=O)c1ccc(F)cc1Br`, `COc1ccccc1NC(=O)CSc1nnc(CNC(=O)c2ccccc2F)o1` is higher in inhibition: -0.51% for the first, 1.36% for the second.

Compared with `CC(C)Nc1ncnc2c1ncn2[C@H]1CN(Cc2ccncc2)C[C@@H](CO)O1`, `OC[C@@H]1CN(Cc2cccs2)C[C@H](n2cnc3c(Nc4ccccc4)ncnc32)O1` is higher in inhibition: -8.36% for the first, 10.6% for the second.

Going from `OCCN1CCN(c2ncnc3c2ncn3[C@H]2CN(Cc3ccco3)C[C@@H](CO)O2)CC1` to `OC[C@@H]1CN(C2CCCC2)C[C@H](n2cnc3c(NC4CCC4)ncnc32)O1`, the inhibition falls from -8.87% to -25.3%.

Going from `CCCCCN1CCCCC(NC(=O)C(C)CCC)C1=O` (configuration not stated) to `Cc1ccccc1CN1CCCCC(NC(=O)c2cccc(C#N)c2)C1=O` (configuration not stated), the inhibition falls from 4.97% to -2.68%.

First: C=CCN(C(=O)[C@@H](CCCC)[C@@H](O)c1ccc(Cl)cc1)c1ccccc1
Second: O=C(CN1CCCc2ccccc21)NCc1ccc(F)cc1
The inhibition of the first is lower: -5.06% for the first, 5.12% for the second.

First: Cc1c(CCC(=O)N[C@@H](CC(C)C)C(=O)O)c(=O)oc2c(C)c3oc4c(c3cc12)CCCC4
Second: Cc1c(C)c2cc3c4c(oc3c(C)c2oc1=O)CCCC4
The inhibition of the first is higher: 6.96% for the first, -4.7% for the second.

First: COc1cc(C(=O)NCc2nnc(SCC(=O)c3ccc(Cl)cc3)o2)cc(OC)c1OC
Second: COC(=O)[C@]12C[C@H](CC(=O)NCc3ccccc3)C(=O)N(CCc3ccc(OC)c(OC)c3)C1=C[C@H](C(C)(C)C)O[C@@H]2C
The inhibition of the first is lower: 7.38% for the first, 10.6% for the second.

Going from `O=C(CSc1nc2sc3c(c2c(=O)n1-c1ccccc1)CCCC3)NN=Cc1ccc(OCc2ccccc2)cc1` to `Cc1ccc(-n2c(SCC(=O)N3c4ccccc4Sc4ccccc43)nnc2-c2ccncc2)cc1`, the inhibition rises from -6.12% to 6.33%.

First: Cc1ccc(-n2c(SCC(=O)Nc3ccc(S(=O)(=O)Nc4nccs4)cc3)nnc2-c2ccncc2)cc1
Second: Cc1ccc(N2CC(C(=O)Nc3ccc(S(=O)(=O)N4CCCC4)cc3)CC2=O)cc1C (configuration not stated)
The inhibition of the first is higher: 3.85% for the first, -1.2% for the second.

Compared with `CC(C)N1CCCCC(NC(=O)c2ccc3ccccc3c2)C1=O` (configuration not stated), `C=CCOc1ccc(C(=O)Nc2ccccc2C(=O)N2CCCC2)cc1` is lower in inhibition: -8.52% for the first, -20.6% for the second.

Compared with `C=CCN1[C@H](CC(C)C)COc2cccc(N3CCCC3)c2S1(=O)=O`, `C=CCN1[C@@H](Cc2ccccc2)COc2cccc(N3CCSCC3)c2S1(=O)=O` is lower in inhibition: 14.6% for the first, 5.82% for the second.

Compared with `O=S(=O)(c1ccccc1)N1CCC(c2nc3ccccc3o2)CC1`, `O=C(COc1ncnc2ccccc12)NC(=O)NCc1ccccc1` is higher in inhibition: -11.5% for the first, 11.2% for the second.

First: CCCNC(=O)Nc1ccc2c(c1)C(=O)N(C)[C@H]1CC[C@H](CC(=O)NCC3CCCCC3)O[C@@H]1CO2
Second: COC(=O)C[C@@H]1CC[C@H]2[C@@H](COc3ccc(NS(=O)(=O)CC(F)(F)F)cc3C(=O)N2C)O1
The inhibition of the first is higher: 9.56% for the first, -17.9% for the second.

Going from `C[C@@H]1ON(C)[C@H]2C[C@H]3c4[nH]c5cccc(-c6ccc7c(c6)OCO7)c5c4CCN3C[C@@H]12` to `c1coc(CCNc2ncnc3ccc(-c4ccc5c(c4)OCO5)cc23)c1`, the inhibition rises from -15.3% to -3.64%.

First: COc1ccc(S(=O)(=O)N2CCCCC2)cc1NC(=O)C1CC(=O)N(c2ccc3c(c2)OCCO3)C1 (configuration not stated)
Second: CN1CCN(c2ccc(NC(=O)c3ccc4c(c3)OCCO4)cc2Cl)CC1
The inhibition of the first is higher: 0.74% for the first, -69.1% for the second.

First: COc1ccc([C@H]2OC(=O)C[C@H]2C(=O)N2CCN(c3ccccc3F)CC2)cc1OC
Second: COc1cc(C(=O)Nc2cc(C(F)(F)F)ccc2N2CCOCC2)ccc1O
The inhibition of the first is higher: -8.84% for the first, -16.6% for the second.

First: Cc1cc(C(=O)COC(=O)CNC(=O)c2ccc(F)cc2)c(C)n1Cc1ccco1
Second: COCCn1c(C)cc(C(=O)COC(=O)CNC(=O)c2ccco2)c1C
The inhibition of the first is higher: 22.8% for the first, -5.61% for the second.

Compared with `C=CCn1c(SCC(N)=O)nnc1-c1ccccc1OC`, `COCCn1c(SCC(=O)Nc2nc(C)cs2)nnc1C(C)C` is lower in inhibition: 9.3% for the first, -1.64% for the second.

Going from `Cc1csc(NC(=O)CN2CCCCCC2)n1` to `COC[C@@H]1CCCN1c1ccc2c(c1)O[C@H](C)CCN(C1CC1)S2(=O)=O`, the inhibition falls from 4.1% to -10.8%.

Compared with `CCOc1ccc(Oc2c(Cl)cnn(-c3ccc(C)cc3)c2=O)cc1`, `COc1ccc(S[C@]2(C(=O)N(C)C)CC(=O)N(c3ccc(OC)cc3)[C@@H]2c2ccc(OC)cc2)cc1` is lower in inhibition: 7.75% for the first, -1.97% for the second.

Going from `Cc1sc2nc(SCC(=O)c3ccc(O)c(O)c3)n(Cc3ccco3)c(=O)c2c1C` to `O=C(NCc1ccncc1)C(=O)NCc1ccco1`, the inhibition falls from 7.6% to 2.85%.

Going from `Cc1ccc(NC(=O)Cn2cnc3c(OCc4ccccc4)ncnc32)cc1C` to `COC(=O)CC1CCc2cc(C)cc(C(CC(C)C)NC(=O)[C@H](CC(C)C)NC(=O)OCc3ccccc3)c2O1` (some centres not stated), the inhibition rises from 2.95% to 5.51%.

For `CC(=O)O[C@@]1(C(C)=O)CCC2[C@H]3C=C(C)C4=CC(=O)CC[C@@]4(C)C3CC[C@]21C` (some centres not stated), the inhibition was 3.66%.

`O=C(CN1C(=O)c2ccccc2S1(=O)=O)N1CCc2ccccc21` was tested, and the inhibition was 57.8% (active).
`CN(c1cccc(NC(=O)c2ccc(CN3CCc4ccccc4C3)cc2)c1)S(C)(=O)=O` was tested, and the inhibition was 61.4% (active).
For `N#CC(C#N)=CN=c1ccn(Cc2ccc(Cl)cc2Cl)cc1`, the inhibition was 41.5% (active).
For `OC[C@@H]1CN(Cc2ccncc2)C[C@H](n2cnc3c(N4CCN(c5ccccc5)CC4)ncnc32)O1`, the inhibition was 65.7% (active).
In the case of `OC[C@@H]1CN(Cc2ccc(-c3ccccc3)cc2)C[C@H](n2cnc3c(NC4CCCC4)ncnc32)O1`, the inhibition is reported as 73.9% (active).
With `CC[C@@H](C)[C@H](NC(=O)CCc1c(C)c2cc3c4c(oc3c(C)c2oc1=O)CCCC4)C(=O)O` the inhibition was 39.7% (active).
In the case of `CCC(=O)Nc1ccc(C(=O)CSc2nnc(CNc3ccc(Cl)cc3)o2)cc1OC`, the inhibition is reported as 42.1% (active).
`Cc1ccc(Nc2nc(CSc3nnc(-c4ccncc4)n3-c3ccccc3C)cs2)cc1` was tested, and the inhibition was 39.8% (active).
With `CCCCCCCCn1c2c(c(=N)c3c1CCC3)CCCC2` the inhibition was 84.5% (active).
For `Cc1ccc(NC(=O)C2CC(=O)N(c3ccc4c(c3)OCCO4)C2)cc1S(=O)(=O)N1CCCCCC1` (configuration not stated), the inhibition was 42.3% (active).
For `O=C(Nc1cccc(S(=O)(=O)Nc2ccc(Cl)cc2)c1)c1ccc2c(c1)OCCO2`, the inhibition was 50.8% (active).
For `Cc1ccsc1C(=O)OCC(=O)c1cc(C)n(CC2CCCO2)c1C` (configuration not stated), the inhibition was 87.1% (active).
`COc1cc(SC)ccc1C(=O)Nc1nc(C)cs1` was tested, and the inhibition was 67.9% (active).
In the case of `CCOC(=O)c1ccc(NC(=O)Cn2cnc3cc(C)c(C)cc32)cc1`, the inhibition is reported as 59.5% (active).
`COc1ccc(C(=O)Nc2ccccc2C(=O)N/N=C/c2ccc(O)c(OC)c2)cc1` was tested, and the inhibition was 77.1% (active).
For `COc1ccc(CNc2ncnc3ccccc23)cc1`, the inhibition was 56.7% (active).
`c1coc(CNc2ncnc3ccccc23)c1` was tested, and the inhibition was 53.6% (active).
